According to PubChem BioAssay:

The molecules below were run against 6-phosphogluconate dehydrogenase, decarboxylating (Homo sapiens) (UniProt P52209) (assay: inhibition of human phosphogluconate dehydrogenase – biochemical, recombinant enzyme, NADPH absorbance, primary screen (AID 1159550)). Settings: recombinant 6PGD, NADPH absorbance 341 nm; at 10 µM; hits give high values;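 active means at least 20% inhibition of 6-phosphogluconate dehydrogenase activity; inactive means the rest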.
Sequence of 6-phosphogluconate dehydrogenase, decarboxylating (Homo sapiens) (P52209 whole entry, looked up): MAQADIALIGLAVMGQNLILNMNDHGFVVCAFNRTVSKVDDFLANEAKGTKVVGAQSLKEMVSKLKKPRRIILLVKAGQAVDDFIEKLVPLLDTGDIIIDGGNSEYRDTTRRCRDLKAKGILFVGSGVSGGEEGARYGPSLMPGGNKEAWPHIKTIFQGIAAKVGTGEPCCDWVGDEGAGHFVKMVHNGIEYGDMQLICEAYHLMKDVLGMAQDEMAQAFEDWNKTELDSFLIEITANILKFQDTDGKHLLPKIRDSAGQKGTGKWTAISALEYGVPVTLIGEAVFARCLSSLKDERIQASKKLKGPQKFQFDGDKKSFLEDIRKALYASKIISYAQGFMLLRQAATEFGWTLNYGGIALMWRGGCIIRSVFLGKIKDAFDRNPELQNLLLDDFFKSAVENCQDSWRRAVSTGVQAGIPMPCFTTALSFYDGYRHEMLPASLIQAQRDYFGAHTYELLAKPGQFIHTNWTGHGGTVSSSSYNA

inhibition, inactive:
CC(C)/C(O)=C1/C(=O)O[C@@H](c2ccoc2)[C@]2(C)C(O)[C@@H](O)[C@@]34OC5(C)OC67CC(C)(C(O)[C@]6(O)[C@@H](O)[C@]3(O5)C12)[C@H](CC(=O)O)[C@]74C (stereo partly drawn) 16.8%
OC[C@H]1O[C@@H](O[C@H]2[C@H](O)[C@@H](O)[C@H](O)O[C@@H]2CO)[C@H](O)[C@@H](O)[C@@H]1O -3.99%
CC(=O)O[C@H]1CC[C@]2(C)[C@H]3CC=C4[C@@H]5CC(C)(C)CC[C@]5(C(=O)O)CC[C@@]4(C)[C@]3(C)CC[C@H]2C1(C)C -0.817%
C1CCN2CC3CC(CN4CCCCC34)C2C1 (stereo not drawn) 12.3%
O=C/C=C/c1ccc(O)cc1 1.58%
NC(=O)c1cc[n+](CC2=C(C(=O)O)N3C(=O)[C@H](NC(=O)C(c4ccccc4)S(=O)(=O)[O-])[C@@H]3SC2)cc1 (stereo partly drawn) -12%
CC(=O)c1ccc(O)c(CC=C(C)C)c1 18.5%
CC(C)c1ccc2c(c1)CC[C@@]1(C)[C@](C)(C(N)=O)CCC[C@]21C 18%
COc1cc(O)cc(/C=C/c2ccccc2)c1 10.9%
Cc1occc(=O)c1/C=C/O 0.162%
CC(=O)O[C@H]1CC2C(C)(C)[C@H](OC(C)=O)C=C[C@@]2(C)C2CC[C@@]3(C)C(=CC(=O)O[C@@H]3c3ccoc3)[C@]21C (stereo partly drawn) 0.19%
OC[C@@H](O)C(O)[C@H](O)CO -0.48%
COc1ccc(C2COc3cc(O)ccc3C2)c(OC)c1O (stereo not drawn) 1.81%
